Screens deposited in PubChem by National Center for Advancing Translational Sciences (NCATS).
KB-3-1 tox = KB-3-1 parental cell cytotoxicity. KB-3-1 viability, CellTiter-Glo ATP luminescence, 72 h. Potency, µM (doses to about 46.1 µM), most hits filed as cytotoxic. 1.4% of 400,000 active. AID 1347075; further: on the % scale 0 is the no-effect control and ±100 the full control effect; nearly all actives have a fitted effect of over 60% in size
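Viability of parental KB-3-1 cells, measured by CellTiter-Glo luminescence, followed a 72 h incubation at 37 °C with pinned compounds in phenol-red-free DMEM containing 10% FBS.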
KB-V1 MDR tox = kills drug-selected multidrug resistant KB-V1 cells; KB-V1 MDR cells viability, CellTiter-Glo, 72 h; Potency, µM (doses to about 46.1 µM), usual class: cytotoxic; 3.4% of 400,000 active; AID 1347076; further: on the % scale 0 is the no-effect control and ±100 the full control effect; nearly all actives have a fitted effect of over 60% in size
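Luminescent ATP read-out (CellTiter-Glo, 10 min) measures survival of drug-selected KB-V1 MDR cells after 72 h, 37 degrees C compound exposure. Medium: phenol-red-free DMEM, 10% FBS. Values from fitted concentration-response curves.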
ATXN2 expr inh = reduces ATXN2 reporter expression in HEK-293 cells | HEK-293 ATXN2-luciferase reporter, luminescence, 24 h | Potency, µM (top dose mostly 57 µM), without a hit: at the highest dose activity change, negative = inhibition, most hits filed as inhibitors | 0.72% of 360,000 active | AID 1745845; further: on the % scale 0 is the no-effect control and ±100 the full control effect; nearly all actives have a fitted effect of over 55% in size
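ATXN2-luciferase reporter cells (luciferase flanked by upstream and downstream ATXN2 gene portions) were treated 24 h at 37 °C with compounds at up to 57 uM. SteadyGlo luminescence gave expression; GF-AFC fluorescence gave viability.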
S2 tox = cell viability loss in ATXN counter-screen | S2 cells (HEK-293 line with an ATXN2-luciferase reporter) viability, CellTiter-Fluor protease fluorescence, 24 h | Potency, µM (top dose mostly 56.7 µM), most hits filed as cytotoxic | 0.49% of 400,000 active; further: nearly all actives have a fitted effect of over 40% in size
HT1080NT lethal = kills 2HG-producing HT-1080-NT fibrosarcoma cells | HT-1080-NT fibrosarcoma viability, CellTiter-Glo ATP luminescence, 48 h | AID 686970 | Potency, µM (titrated, usually from 46.1 µM), inactives show top-dose activity, negative = less viability, usual class: cytotoxic | 1.6% of 360,000 active;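 further: NT is the 2HG producing partner of a matched IDH1 knockdown line; 0% = DMSO-treated cells and -100% = media-only wells without cells; nearly all actives have a fitted effect of over 55% in size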
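Read-out is CellTiter-Glo luminescence after 10 minutes at room temperature, following 48 hours' compound treatment of HT-1080-NT cells (750 cells/well, RPMI, 5% FBS, 37 degrees C).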
HT1080 IDH1KD tx = toxicity to HT-1080 IDH1 knockdown cells (counter line). AID 686971. HT-1080 IDH1 knockdown viability, ATP luminescence, 48 h. Potency, µM (top dose mostly 46.1 µM), inactives show top-dose activity, negative = toxicity, most hits filed as cytotoxic. 2% of 360,000 active;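 further: 0% = DMSO wells and -100% = cell-free medium wells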
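Using the IDH1-knockdown HT-1080 line run in the same batch and compound series as the NT line, viability after 48 h at 37 °C was determined by CellTiter-Glo luminescence and expressed as % activity.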
The depositor's hits bear a star; i = inactive; ? = inconclusive; · = no result shown; ! = repeats disagree; [ ] = dose if it differs, or a comment. Only some compounds are listed: those with a hit (about 6.2% of all), similar ones and a draw of the others. The call rests on the fitted dose curve; in most records, active means well fitted curve in the direction sought with a large enough effect; inconclusive means small, poorly fitted or top-dose-only effect, or another doubt; inactive means no such curve, though single readings can be large; an effect the other way counts as inactive or inconclusive. Potency means the concentration at half of the fitted maximal effect.

SMILES | KB-3-1 tox | KB-V1 MDR tox | ATXN2 expr inh | S2 tox | HT1080NT lethal | HT1080 IDH1KD tx
C=CC[C@@H](CC(=O)N(CCO)Cc1ccccc1)C(=O)N[C@H](COC(=O)[C@@H](CC=C)CC(=O)OC(C)(C)C)c1ccccc1 | ? | ? | ? | · | ? | -5%
COc1cc2c(cc1OC)C(c1cccs1)N(C(=O)c1cccnc1)CC2 (stereo unspecified) | 5.8µM* | ? | 2% | ? | -28% | ?
CC1Oc2ccccc2N(CC(=O)Nc2ccc3c(c2)OCCO3)C1=O (stereo unspecified) | i | 16µM* | 17% | i | 11% | -24%
COc1cc(OC)cc(C(=O)N2CC(=O)Nc3ccccc32)c1 | ? | 2.3µM* | -3% | ? | ? | ?
O=C(Nc1nc2ccccc2s1)c1ccc([N+](=O)[O-])o1 | ? | ? | · | ? | ? | -14%
CC(C)OC(=O)c1ccc(NC(=O)CSc2nc(-c3cccs3)cc(C(F)(F)F)n2)cc1 | i | i | 0% | i | · | ·
CSc1nnc(CCNC(=O)OC(C)(C)C)o1 | i | i | · | i | -2% | 3%
CCOc1ccccc1C(=O)NCC(=O)OCC(=O)N1CCCC1 | · | · | -12% | i | 0% | -2%
O=C1C(=O)c2ccc(-c3ccccc3)cc2-c2ccccc21 | 4.1µM* | 3.7µM* | ? | 5.6µM* | 3.7µM* | 3.3µM*
COc1cc(OC)cc(C(=O)N/N=C\c2ccoc2)c1 | i | i | -3% | i | 3.7µM* | 5.8µM*
CC(=O)c1ccc(NC(=O)NCCc2c[nH]c3ccccc23)cc1 | i | i | 0% | i | · | ·
CC(=O)N(C)c1ccc(OCC(O)Cn2c3ccc(Cl)cc3c3cc(Cl)ccc32)cc1 (stereo unspecified) | 21µM* | 21µM* | ? | ? | -16% | ?
COc1ccc2cc(CNc3ccc(C)cc3)c(=O)n(CC(=O)Nc3cccc(C(F)(F)F)c3)c2c1 | i | i | 10% | i | · | ·
Cc1oc(-c2ccc(C(=O)NCCC(C)C)cc2)nc1CS(=O)(=O)c1ccccc1 | i | ? | -10% | i | · | ·
Nc1nc(Cl)cc(N2CCC(c3cc(-c4ccc(Cl)cc4)n[nH]3)CC2)n1 | ? | 15µM* | 25µM* | ? | 22µM* | 11µM*
CC(=O)c1sc2c(c1OC(=O)c1ccc(Cl)cc1Cl)c(=O)n(-c1ccccc1)c(=S)n2-c1ccccc1 | ? | ? | · | ? | 1.5µM* | 2.6µM*
COc1ccc(CCNC(=O)CCc2ccc(S(=O)(=O)NC(C)C)cc2)cc1OC | i | i | 1% | ? | 26% | 1%
CC(C)(C)c1ccc(O)c(O)c1 | ? | i | 40µM*! | 71µM*! | ? | ?
COCc1ccc(C(=O)N2CCOc3c(cc(-c4cc(C)c5cccc(OC)c5n4)cc3OC)C2)o1 | · | · | · | i | · | ·
O=C(NCc1cccs1)c1nc2c(nnn2Cc2ccc(F)cc2)c(=O)[nH]1 | i | 23µM* | -12% | i | -22% | ?
CCCNc1nc2c(c(=O)n(C)c(=O)n2C)n1CC(O)COc1ccccc1 (stereo unspecified) | i | 9.2µM* | -2% | i | · | ·
COc1cc(C#N)ccc1OCC(=O)Nc1cccc(S(=O)(=O)N2CCCC2)c1 | i | 16µM* | · | i | -10% | 0%
COC(CNC(=O)c1ccc2c3c(onc13)-c1ccccc1C2=O)OC | ? | i | ? | · | 23µM* | ?
COc1cccc2c1CCC1=CC(=O)CCC12C (stereo unspecified) | i | i | 7% | i | -16% | -11%
Cc1nn(-c2nc(-c3ccc(F)cc3)cc(C(F)(F)F)n2)c(C)c1Cl | i | ? | 4% | i | · | ·
SMILES | KB-3-1 tox | KB-V1 MDR tox | ATXN2 expr inh | S2 tox | HT1080NT lethal | HT1080 IDH1KD tx
O=S1(=O)N=C(Oc2ccc3ccccc3c2)c2ccccc21 | i | i | · | · | · | ·
CCC(C)(C)NC(=O)C(c1cccn1C)N(Cc1ccccc1)C(=O)Cn1nnc2ccccc21 (stereo unspecified) | i | 2.6µM* | 23% | i | 8% | 20%
CCCCOc1c(Br)cc(CNCCCN2CCOCC2)cc1OC | i | ? | -29% | ? | -28% | ?
CC(C)N(C(=O)[C@H]1C[C@H](CC(=O)NCCC2=CCCCC2)C(=O)N2CCc3c([nH]c4cc(-c5ccco5)ccc34)[C@]12C)C(C)C | 23µM* | ? | ? | ? | -27% | ?
C=CCNCC(=O)N1N=C(c2ccc3ccccc3c2)CC1c1ccc(OC)cc1 (stereo unspecified) | i | i | 2% | i | 23µM* | 23µM*
COc1nn(-c2ccccc2)c(=O)c(Cl)c1Cl | ? | i | ? | ? | 12µM* | 13µM*
C[C@H](NC(=O)OC(C)(C)C)c1nnc(SCc2c(F)cccc2Cl)o1 | i | ? | -10% | i | · | ·
CCC1Oc2ccc(C)cc2N(CC(=O)N(Cc2ccc(C)o2)C2CC(C)(C)NC(C)(C)C2)C1=O (stereo unspecified) | ? | ? | ? | ? | 16µM* | ?
COc1ccc(Nc2cc(C)nc3ccccc23)cc1 | i | i | -22% | ? | -24% | 11µM*
C[N+]1(CC(=O)c2ccc3c(c2)CCCC3)CCOCC1 | ? | i | · | · | · | ·
Cc1onc(-c2ccccc2Cl)c1C(=O)Nc1nc2ccc(S(C)(=O)=O)cc2s1 | i | i | 6% | i | 15µM* | ?
CC1=C(C(=O)OC(C)C)C(c2ccccc2)NC(=S)N1C (stereo unspecified) | i | 18µM* | -4% | i | -10% | ?
CCOC(=O)C1=C(N)Oc2ccc3ccccc3c2C1c1ccc(O)c(OC)c1 (stereo unspecified) | i | i | -29% | i | 21µM* | ?
Cc1oc(-c2ccc(Cl)cc2)nc1CN1CCC(C(=O)NCCCN2CCCC(C)C2)CC1 (stereo unspecified) | ? | i | ? | ? | 13µM* | 16µM*
